This is part of a sample that, as a whole, favours compounds with a hit. Of some 83,000 tested, about 20% had one in any assay.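 Treatment: one concentration, 48 hours, 96-well format. Scoring: percent growth, with anything below 10 considered active.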 Values without a mark were called inactive. Calls of active or inactive are those of the source.

The assay has as its system MDA-MB-468 breast. Briefly: NCI-60 one-dose screen, 48 h (100 = growth as untreated, 0 = no growth, -100 = all killed). Particulars: 10 µM unless noted.
Consider `Cc1cc(/C=C\c2ccc3ccccc3[n+]2C)c(O)c2ncccc12`, for which the growth was -27% (active). In the case of `O=C(CNC(=O)OCc1ccccc1)NCC(=O)Oc1ccc([N+](=O)[O-])cc1` it was 106%; in that of `NC1=C(Cl)C(=O)c2ccccc2C1=O`, 36.5%; in that of `CC1(C)OC(=O)C(=Cc2ccccc2Br)C(=O)O1`, 98.2%. In the case of `COc1ccc(/C=C/C(=O)Nc2cc(/C=C\c3cc(OC)c(OC)c(OC)c3)cc(OC)c2OC)cc1OC` it was 17.5%; in that of `COc1cc2oc(-c3cccc(NC(=O)c4ccc5c(c4)OCO5)c3)cc(=O)c2c(OC)c1OC`, 75.5%; in that of `C=CC(=O)N1CCC[C@H](n2c(=O)n(-c3ccc(Oc4ccccc4)cc3)c3c(N)ncnc32)C1`, 0.223% (active).

Regarding `C=C1C(=O)O[C@H]2[C@H]1CC/C(C=Nc1c(N)cc(C(F)(F)F)cc1Br)=C\CC[C@@]1(C)O[C@@H]21`, the growth was -16.6% (active). In the case of `O=C1/C(=C2/C=Nc3ccccc32)N(O)c2ccccc21` it was 62.2%; in that of `CCOC(=O)C#Cc1c(C(=O)OCC)nnn1[C@@H]1O[C@H](COC(C)=O)[C@@H](OC(C)=O)[C@H]1OC(C)=O`, 61.5%; in that of `Cn1c2ccccc2c2c3c(c4c5ccccc5n(CCCCCC#N)c4c21)C(=O)N(O)C3=O`, -49.5% (active). In the case of `COc1ccc(-c2c3c(nc4n[nH]c(-c5ccc(Cl)cc5)c24)-c2ccccc2C(=O)C3=O)cc1` it was -9.02% (active). Regarding `C/C(=N/N=C(N)N)c1ccc(Cl)cc1`, the growth is 95.7%.

On to `COc1cc(-c2ccc[nH]2)[nH]c1/C=C1\N=C(C)C(CC(=O)OCC(C)(C)C)=C1C`, for which the growth is -79.2% (active). In the case of `O=C(Nc1ccc(OS(=O)(=O)c2ccc(F)cc2)cc1)C1CCCCCC1` it was 102%. In the case of `Cc1ccc(C(O)C2CC2)cc1` (stereo not given) it was 103%.

Consider `COc1nc(Nc2cccc(C(F)(F)F)c2)nc(OC)n1`, for which the growth is 112%. In the case of `COC(=O)CC1=C(c2ccc([N+](=O)[O-])cc2)CCC1=O` it was 101%; in that of `O=C(NC(=S)Nc1ccc(Cl)cc1)c1ccccc1`, -37% (active). In the case of `O=S(=O)(NCCNc1cc(-c2cn(-c3ccccc3)nc2-c2cccc(O)c2)ccn1)c1ccc(C(F)(F)F)cc1` it was 21.6%; in that of `ClC1=C(Br)C(Br)(Br)C(=C(Br)Br)C1(Br)Br`, 74.4%. In the case of `O=C(Cn1ccc(=O)[nH]c1=O)c1ccc([N+](=O)[O-])o1` it was 44.4%; in that of `OCc1cccc(-c2ccc3ncc(-c4nc(NC5CC5)ncc4F)n3c2)c1`, -39.1% (active); in that of `CC(C)OC(=O)NNC(=O)c1ccncc1`, 118%. For the compound `ICCC(c1ccccc1)(c1ccccc1)c1ccccc1`, the growth is 22.6%. In the case of `COc1cc(/C=C/C(=O)c2c(-c3ccc(Cl)cc3)nc3sc(C)nn23)cc(OC)c1OC` it was 65.7%; in that of `COc1ccc2c(c1)C(=O)c1c-2c(OCCN(C)C)nc2cc(OC)c(OC)cc12`, 81.6%. In the case of `CC1(C)CC[C@]2(C(=O)O)CC[C@]3(C)C(=CC[C@@H]4[C@@]5(C)C[C@@H](Cc6cn([C@@H]7O[C@H](CO)[C@@H](O)[C@H](O)[C@H]7O)nn6)[C@H](O)C(C)(C)[C@@H]5CC[C@]43C)[C@@H]2C1` it was 87%.

As for `CCCc1nc2ccccn2c1Nc1ccc(C(=O)NO)cc1`, the growth was 87.9%.

Regarding `COc1ccc(/C=N\NC(=O)CN2CCN(c3cc4c(cc3F)c(=O)c(C(=O)N/N=C/c3ccc(OC)cc3)cn4C3CC3)CC2)cc1`, the growth was 84.3%. Turning to `COc1ccc(CN2C(=O)/C(=C\c3cc(OC)c(OC)c(OC)c3)c3ccccc32)cc1`, the growth was 5.64% (active). In the case of `COc1cccc(NC(=O)c2cccc(C3CCc4c(cc(OC)c(OC)c4OC)O3)c2)c1` (stereo not given) it was 71.5%; in that of `Cn1cnc([N+](=O)[O-])c1S(=O)(=O)Oc1ccc(Cl)cc1`, 29.8%. In the case of `COc1ccc(/C=N/NC(=O)COCC(=O)N/N=C/c2ccc(OC)cc2)cc1` it was 100%; in that of `Cc1ccc(C)c2c1sc1nc(N3CCOCC3)c(C#N)c(=O)n12`, 86.9%; in that of `CCCn1cnc2c(c1=N)C(c1ccc(F)cc1)c1sc3c(C)cccc3c1O2` (stereo not given), -26.7% (active). In the case of `Cc1nc(N=C(N)N)nc2ccc3ccccc3c12` it was -55.8% (active); in that of `COc1cc2c(cc1OC)[C@H](C(=O)O)[C@@H](c1ccc(OC(C)C)c(OC)c1)N(C)C2=O`, 105%; in that of `CCN1CCN(C(=S)SCC(=O)Nc2nc3ccc(C)cc3s2)CC1`, 104%. Turning to `CC(C)(C)n1cc(-c2ccnc(NCCCNS(=O)(=O)c3cccc(F)c3)n2)c(-c2ccc(Cl)c(O)c2)n1`, the growth is 104%.
